Among the data in ChEMBL document CHEMBL1961873, “Compounds: GSK PKIS; Assays: Nanosyn kinase panel” (2012) are inhibition values, retold here.

The target of assay [1] is Mast/stem cell growth factor receptor Kit (Homo sapiens) (UniProt P10721). The note with it: at 1 µM.
Assay [2] has as its system Mast/stem cell growth factor receptor Kit (Homo sapiens), P10721 [D816V]. Conditions: at 0.1 µM.
Assay [3] shares this test system. Conditions: at 1 µM.
Assay [4] relates to Mast/stem cell growth factor receptor Kit (Homo sapiens), P10721 [T670I]. The note with it: at 0.1 µM.
Assay [5] has the same test system. The note with it: at 1 µM.
For assay [6], the system named is Mast/stem cell growth factor receptor Kit (Homo sapiens), P10721 [V560G]. Conditions: at 0.1 µM.
The test system is the same in assay [7]. Conditions: at 1 µM.
The target of assay [8] is Tyrosine-protein kinase Lck (Homo sapiens) (UniProt P06239). Conditions: at 0.1 µM.
The target is the same in assay [9]. Conditions: at 1 µM.
Assay [10] deals with Leukocyte tyrosine kinase receptor (Homo sapiens) (UniProt P29376). The note with it: at 0.1 µM.

Molecules are shown by their SMILES.

Tyrosine-protein kinase Lck (Homo sapiens), sequence (P06239 2-509 limits assumed): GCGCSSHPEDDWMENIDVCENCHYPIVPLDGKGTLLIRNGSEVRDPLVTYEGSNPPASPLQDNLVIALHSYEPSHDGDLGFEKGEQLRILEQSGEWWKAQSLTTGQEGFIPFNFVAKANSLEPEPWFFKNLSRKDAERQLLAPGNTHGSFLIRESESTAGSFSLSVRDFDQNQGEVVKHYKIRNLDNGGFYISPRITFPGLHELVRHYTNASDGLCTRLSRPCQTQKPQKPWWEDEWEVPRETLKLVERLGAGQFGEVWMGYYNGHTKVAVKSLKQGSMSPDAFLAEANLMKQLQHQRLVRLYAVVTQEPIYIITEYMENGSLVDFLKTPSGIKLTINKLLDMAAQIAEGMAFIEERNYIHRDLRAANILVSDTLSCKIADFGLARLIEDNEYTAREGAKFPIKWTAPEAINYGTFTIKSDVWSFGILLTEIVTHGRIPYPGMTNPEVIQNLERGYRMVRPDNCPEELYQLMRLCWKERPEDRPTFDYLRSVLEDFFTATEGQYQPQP
Mast/stem cell growth factor receptor Kit (Homo sapiens), P10721 [T670I], sequence (P10721 whole entry T670I): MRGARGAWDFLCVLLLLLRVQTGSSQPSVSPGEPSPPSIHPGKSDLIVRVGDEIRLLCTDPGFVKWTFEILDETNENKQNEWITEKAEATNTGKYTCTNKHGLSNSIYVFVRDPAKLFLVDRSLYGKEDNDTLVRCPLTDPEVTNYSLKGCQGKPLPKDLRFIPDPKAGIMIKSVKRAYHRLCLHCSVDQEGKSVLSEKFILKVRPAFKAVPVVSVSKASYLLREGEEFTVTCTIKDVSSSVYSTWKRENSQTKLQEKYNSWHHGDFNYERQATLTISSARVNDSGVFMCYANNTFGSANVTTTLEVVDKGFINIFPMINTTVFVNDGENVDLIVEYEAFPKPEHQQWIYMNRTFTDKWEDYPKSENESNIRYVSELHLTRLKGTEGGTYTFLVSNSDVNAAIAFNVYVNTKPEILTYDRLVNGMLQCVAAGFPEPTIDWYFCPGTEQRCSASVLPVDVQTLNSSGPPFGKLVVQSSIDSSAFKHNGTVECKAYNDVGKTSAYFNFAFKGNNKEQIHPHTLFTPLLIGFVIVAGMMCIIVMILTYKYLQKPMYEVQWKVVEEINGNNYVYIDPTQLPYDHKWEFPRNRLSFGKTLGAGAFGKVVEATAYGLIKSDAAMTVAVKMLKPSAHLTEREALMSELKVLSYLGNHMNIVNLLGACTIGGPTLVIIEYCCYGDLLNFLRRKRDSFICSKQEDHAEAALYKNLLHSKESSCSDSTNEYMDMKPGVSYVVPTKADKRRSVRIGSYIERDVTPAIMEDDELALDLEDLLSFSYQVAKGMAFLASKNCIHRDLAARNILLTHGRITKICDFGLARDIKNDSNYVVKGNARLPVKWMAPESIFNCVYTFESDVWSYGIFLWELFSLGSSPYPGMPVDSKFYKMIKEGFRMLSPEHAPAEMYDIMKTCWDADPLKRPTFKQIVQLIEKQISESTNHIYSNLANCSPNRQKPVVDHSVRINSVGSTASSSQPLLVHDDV
Mast/stem cell growth factor receptor Kit (Homo sapiens), sequence (P10721 whole entry): as the sequence (P10721 whole entry T670I) above, with I670T counted along it
Mast/stem cell growth factor receptor Kit (Homo sapiens), P10721 [V560G], sequence (P10721 whole entry V560G): as the sequence (P10721 whole entry T670I) above, with V560G, I670T counted along it
Mast/stem cell growth factor receptor Kit (Homo sapiens), P10721 [D816V], sequence (P10721 whole entry D816V): as the sequence (P10721 whole entry T670I) above, with I670T, D816V counted along it
Leukocyte tyrosine kinase receptor (Homo sapiens), sequence (P29376 whole entry): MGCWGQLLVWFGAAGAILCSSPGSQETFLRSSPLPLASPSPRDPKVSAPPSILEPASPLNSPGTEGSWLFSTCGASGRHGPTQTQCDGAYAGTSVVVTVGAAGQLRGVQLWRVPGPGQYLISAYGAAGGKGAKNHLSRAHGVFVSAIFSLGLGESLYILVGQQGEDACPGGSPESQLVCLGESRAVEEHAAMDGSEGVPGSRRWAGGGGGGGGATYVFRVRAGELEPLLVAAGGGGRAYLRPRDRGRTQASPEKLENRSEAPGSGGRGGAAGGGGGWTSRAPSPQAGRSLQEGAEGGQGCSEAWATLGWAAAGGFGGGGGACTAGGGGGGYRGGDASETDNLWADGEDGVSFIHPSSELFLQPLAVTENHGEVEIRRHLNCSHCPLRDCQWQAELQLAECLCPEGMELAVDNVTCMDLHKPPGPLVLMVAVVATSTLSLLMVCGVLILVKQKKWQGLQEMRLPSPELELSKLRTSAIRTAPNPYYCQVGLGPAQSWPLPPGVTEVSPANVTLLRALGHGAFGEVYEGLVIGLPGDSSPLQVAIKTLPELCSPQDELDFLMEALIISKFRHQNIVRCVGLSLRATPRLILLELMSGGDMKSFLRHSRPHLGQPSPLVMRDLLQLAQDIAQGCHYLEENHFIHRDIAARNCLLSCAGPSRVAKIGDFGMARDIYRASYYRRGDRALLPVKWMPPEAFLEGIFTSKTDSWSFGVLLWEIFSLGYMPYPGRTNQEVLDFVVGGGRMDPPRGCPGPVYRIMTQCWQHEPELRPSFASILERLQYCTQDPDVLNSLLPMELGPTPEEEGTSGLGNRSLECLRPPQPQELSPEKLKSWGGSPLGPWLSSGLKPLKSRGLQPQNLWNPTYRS

In general, inhibition refers to the change of the read-out against control, counted positive when it falls. `COc1ccc(-c2ccncc2)cc1C(N)=O`: the inhibition in assay [1] was 8.81%; in assay [2], 5.33%; in assay [3], 6.29%; in [4] it was 2.7%; in [5], 5.32%; in assay [6], -1.34%. Moreover, the inhibition in assay [7] was -1.88%; in [8], 3.42%; in assay [9], 4.47%; in assay [10], 5.46%.

For `Nc1nc(-c2ccc3c(c2)C(=Cc2cc(Br)c(O)c(Br)c2)C(=O)N3)cs1`, the inhibition is 3.41% in assay [1]; 0.19% in [2]; -1.02% in [3]; -2.39% in [4]; -1.52% in assay [5]; 3.52% in assay [6]. Further, the inhibition in assay [7] is 1.96%; in assay [8], -1.54%; in [9] it was 4.41%; in assay [10], 1.87%.

Take `Cc1nnc(-c2ccc(C)c(-c3ccc(C(=O)Nc4cccc(C#N)c4)cc3)c2)o1`: the inhibition in [1] came out at 6.9%; in [2], 2.18%; in assay [3], 2.02%; in assay [4], 0.85%; in [5], 1.69%; in [6], 0.81%. In addition, the inhibition amounted to 2.86% in [7], 1.89% in assay [8], 2.99% in [9] and 2.14% in assay [10].

In the case of `CS(=O)(=O)CCNCc1ccc(-c2ccc3ncnc(Nc4ccc(OCc5ccccc5)c(Cl)c4)c3c2)o1`, the inhibition in [1] was 1.79%; in assay [2] it was 0.03%; in [3], 2.97%; in assay [4], 1.42%; in assay [5] it was 1.36%; in assay [6], 7.05%. Also, the inhibition in assay [7] was 1.37%; in assay [8], 1.77%; in [9], 9.7%; in assay [10], 0.32%.

In the case of `CCn1c(-c2nonc2N)nc2cncc(C(=O)N3CC[C@H](N)C3)c21`, the inhibition in assay [1] is 6.77%; in assay [2] it was 5.29%; in [3] it was 5.73%; in assay [4], 3.35%; in assay [5], 3.02%; in assay [6], 2.5%. Also, the inhibition in [7] is -1.61%; in assay [10], 4.31%.

As to `Cc1nn(C)c2cc(N(C)c3ccnc(Nc4cccc(S(N)(=O)=O)c4)n3)ccc12`, the inhibition in assay [1] was 88%; in [2] it was 2.13%; in [3], 5.94%; in assay [4], 5.8%; in assay [5], 38.2%; in assay [6], 4.37%. Further, the inhibition in assay [7] amounted to 37.3%; in assay [8] it was 14%; in [9], 57.4%; in assay [10], 5.42%.

`O=C1Nc2ccc(C(=O)c3ccco3)cc2C1=Cc1cc(Cl)c(O)c(Cl)c1`: the inhibition came to 63.5% in [1]; 1.83% in assay [2]; 0.61% in [3]; 2.58% in [4]; 21.1% in [5]; 3.94% in assay [6]. The inhibition is 6.75% in assay [7], 2.53% in [8], 12.8% in assay [9] and 9.03% in assay [10].

`Fc1cccc(COc2ccc(Nc3ncnc4cc(-c5ccc[nH]5)sc34)cc2Cl)c1`: the inhibition was determined as 2.05% in assay [1]; 0.67% in assay [2]; 1.62% in [3]; 1.82% in assay [4]; 2.49% in assay [5]; 0.61% in assay [6]. Besides, the inhibition in assay [7] is 1.53%; in assay [8], -1.91%; in assay [9], 2.29%; in [10] it was 2.11%.

`CCCN1CCC=C(c2ccc(Nc3nc(Nc4ccccc4C(N)=O)c4cc[nH]c4n3)c(C)c2)C1`: the inhibition is 11.6% in assay [1]; 7.12% in assay [2]; 3.39% in assay [3]; 4.53% in [4]; 0.85% in assay [5]; -4.87% in assay [6]. Also, the inhibition was -3.21% in [7], 4.63% in assay [8], 7.36% in assay [9] and 79.4% in [10].

Regarding `COC(=O)Nc1nc2cc(Oc3cccc(NC(=O)Nc4cc(C(F)(F)F)ccc4F)c3)ccc2[nH]1`, the inhibition was 48.2% in assay [1]; 1.96% in assay [2]; -0.67% in assay [3]; -2.55% in assay [4]; 2.17% in [5]; 4.04% in assay [6]. The inhibition is 38.8% in assay [7], 1.15% in assay [8], 10.5% in assay [9] and 0.06% in assay [10].

As for `COc1ccc(COc2ccc(Cc3cnc(N)nc3N)cc2OC)cc1`, the inhibition in assay [1] is 7.39%; in assay [2], -2.58%; in assay [3], -2.51%; in assay [4] it was -2.93%; in assay [5] it was -3.14%; in [6] it was 5.62%. Further, the inhibition in assay [7] was 8.16%; in assay [8], 0.03%; in assay [9], 2.78%; in assay [10], -1.03%.

In the case of `CCn1c(-c2nonc2N)nc2cncc(C(=O)N3CCNCC3)c21`, the inhibition in [1] is 7.52%; in assay [2], 4.16%; in assay [3], 4.92%; in assay [4], 2.72%; in [5], 3.08%; in [6], -3.45%. Further, the inhibition was -0.74% in assay [7], 3.56% in assay [8], 5.67% in assay [9] and 5.18% in [10].

As to `O=C1NC(=O)C(c2cccc(Cl)c2)=C1Nc1ccc(O)c(Cl)c1`, the inhibition in assay [1] is -2.75%; in [2], 0.75%; in assay [3] it was -6.88%; in assay [4], -1.24%; in assay [5], -2.14%; in [6], -1.77%. The inhibition in assay [7] stood at 1.92%; in assay [8] it was 1.6%; in assay [9] it was 6.56%; in assay [10], 0%.

In the case of `Nc1nc(-c2ccccn2)c(-c2ccc3ncccc3n2)s1`, the inhibition was 3.6% in assay [1]; 3.62% in assay [2]; 4.08% in assay [3]; 4.81% in assay [4]; 3.16% in [5]; -2.5% in assay [6]. In addition, the inhibition in [7] was 2.06%; in assay [8], 0.48%; in assay [9], 0.19%; in assay [10] it was 2.47%.

For `CC(C)=Cc1cccc2c1/C(=N/Nc1ccc(S(N)(=O)=O)cc1)C(=O)N2`, the inhibition in assay [1] amounted to 67.5%; in assay [2], 2.15%; in assay [3] it was 4.23%; in assay [4], 5.7%; in [5], 52.1%; in assay [6], 4.73%. In addition, the inhibition in [7] was found to be 10.1%; in [8], 3.66%; in assay [9] it was 14.7%; in assay [10], 1.87%.

As to `Cn1cc(C=C2C(=O)Nc3cccnc32)c2ccccc21`, the inhibition was 52.7% in assay [1]; 2.87% in [2]; 5.81% in assay [3]; 2.37% in assay [4]; 19.8% in assay [5]; -1.28% in [6]. For the same compound, the inhibition in [7] stood at 3.99%; in assay [8] it was 4.03%; in [9] it was 25.5%; in assay [10], 2.72%.

For `CS(=O)(=O)CCNCc1nc(-c2ccc3ncnc(Nc4ccc(F)c(Cl)c4)c3c2)cs1`, the inhibition in assay [1] was found to be 5.11%; in assay [2], 3.12%; in assay [3] it was 2.42%; in assay [4], 1.78%; in [5], 2.83%; in [6], 10.4%. Moreover, the inhibition in assay [7] came to 10.7%; in [8], 3.91%; in assay [9], 20%; in assay [10], 2.39%.
